TEAD-YAP inh – TEAD-YAP interaction inhibition; HEK-TIYL cells, TEAD-Gal4/YAP UAS-luciferase luminescence; inhibition, % at 9.12 µM; 1.4% of 640,000 active; in the data active = inhibition above about 32%;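 note: 0% = median of test compound wells and 100% = reference inhibitor wells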
FBW7 activator – activators of human E3 ligase FBW7. normalized activity (activation), % at 26.1 µM. AlphaScreen FBW7–phospho-cyclin E peptide binding, activator screen. AID 1259310. 0.13% of 650,000 active. Q969H0; in the data active = normalized activity above about 1.9%;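 note: purified mutant Fbw7 with reduced substrate affinity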
GPR151 activ – human GPR151 activation. Q8TDV0. PathHunter beta-arrestin GPR151 cells, luminescence. activation, % at 11.2 µM. 1% of 650,000 active. AID 1508602; in the data active = activation above about 4.9%;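 note: 0% = median of compound wells and 100% = cells with positive control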
Target sequence (Q8TDV0 whole entry, looked up): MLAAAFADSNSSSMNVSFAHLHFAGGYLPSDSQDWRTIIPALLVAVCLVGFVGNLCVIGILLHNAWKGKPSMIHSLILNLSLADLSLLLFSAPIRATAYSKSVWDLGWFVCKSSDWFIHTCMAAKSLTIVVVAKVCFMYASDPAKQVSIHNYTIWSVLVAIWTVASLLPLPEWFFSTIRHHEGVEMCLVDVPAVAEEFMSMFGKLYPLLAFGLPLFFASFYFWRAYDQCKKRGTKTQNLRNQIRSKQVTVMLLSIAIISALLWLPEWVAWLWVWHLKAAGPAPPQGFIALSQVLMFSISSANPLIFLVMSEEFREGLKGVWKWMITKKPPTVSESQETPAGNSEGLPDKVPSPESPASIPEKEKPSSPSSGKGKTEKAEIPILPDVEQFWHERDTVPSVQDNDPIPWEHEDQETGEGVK
MITF inh – human MITF inhibition, primary screen. AlphaScreen MITF homodimerization, bead proximity signal. O75030. AID 1259374. inhibition, % at 2.6 µM. 0.91% of 650,000 active; in the data active = inhibition above about 50%;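 note: 0% = vehicle wells with protein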
Numbers without * were called inactive. An excerpt weighted towards active compounds, which were near 3.5% of everything screened.

How did CC(=O)Nc1ccc(-c2nc3cccnc3s2)cc1 do in these assays?
TEAD-YAP inh: 47*; FBW7 activator: 0; GPR151 activ: -4; MITF inh: 12

How did CC(=O)N1CCN(S(=O)(=O)c2ccc(S(=O)(=O)N3CCC(C)CC3)cc2)CC1 do in these assays?
TEAD-YAP inh: -2; FBW7 activator: 0; GPR151 activ: -1; MITF inh: 15

How did CCCNc1nc(Nc2ccccn2)nc2c1ncn2-c1ccccc1 do in these assays?
TEAD-YAP inh: 22; FBW7 activator: 0; GPR151 activ: -1; MITF inh: 6

How did CN(C)C(=O)CSc1nnc(-c2ccco2)n1C do in these assays?
TEAD-YAP inh: 5; FBW7 activator: 2.1*; GPR151 activ: -1; MITF inh: 17

Results for CC(=O)c1cccc(-c2nc(NCCN3CCOCC3)c3ncn(-c4ccsc4)c3n2)c1 ?
TEAD-YAP inh: 59*; FBW7 activator: 0; GPR151 activ: 3; MITF inh: 10

Results for COc1cccc(C(=O)Nc2ccccc2C(=O)Nc2ccccc2OC)c1 ?
TEAD-YAP inh: 43*; FBW7 activator: 0; GPR151 activ: 1; MITF inh: 0

Results for Cc1cc(=O)[nH]c(SCc2cn3ccccc3n2)n1 ?
TEAD-YAP inh: -8; FBW7 activator: 0; GPR151 activ: -1; MITF inh: -4

Results for CCOC(=O)N1CCN(c2cccc(C)c2C)CC1 ?
TEAD-YAP inh: 1; FBW7 activator: 0; GPR151 activ: -1; MITF inh: 0

What do the screens show for `c1ccc(CNc2ccnc3c(-c4ccc5c(c4)OCO5)cnn23)nc1`?
TEAD-YAP inh: 2; FBW7 activator: 1.9*; GPR151 activ: -1; MITF inh: 6

Results for CC(=O)c1ccc(OCC(=O)NC(C)c2cnn(-c3ccccc3C)c2C)cc1 (stereo unspecified) ?
TEAD-YAP inh: 34*; FBW7 activator: 1; GPR151 activ: 2; MITF inh: 15

How did CCCc1cc(=O)[nH]c(-n2nc(C)cc2NC(=O)C2CC2)n1 do in these assays?
TEAD-YAP inh: 12; FBW7 activator: 0; GPR151 activ: 0; MITF inh: 12

Results for COc1cc(C(=O)COC(=O)c2ccc(Cl)cc2N)cc(OC)c1OC ?
TEAD-YAP inh: 53*; FBW7 activator: 0; GPR151 activ: 0; MITF inh: 1

What do the screens show for `CCOC(=O)C1=C(C)NC(=O)NC1c1ccc([N+](=O)[O-])cc1` (stereo unspecified)?
TEAD-YAP inh: 1; FBW7 activator: 1; GPR151 activ: 1; MITF inh: 1

Results for O=C(Nc1cc(C(F)(F)F)ccc1N1CCCC1)c1cc([N+](=O)[O-])ccc1Cl ?
TEAD-YAP inh: 86*; FBW7 activator: 0; GPR151 activ: -1; MITF inh: 7

Results for CCOc1ccc(N=C(NN)c2ccc3ccccc3n2)cc1 ?
TEAD-YAP inh: 94*; FBW7 activator: 0; GPR151 activ: 2; MITF inh: 2

How did c1cnc(Nc2nc(Nc3ccc(N4CCOCC4)cc3)c3ncn(-c4ccsc4)c3n2)cn1 do in these assays?
TEAD-YAP inh: 46*; FBW7 activator: 0; GPR151 activ: 1; MITF inh: -8

What do the screens show for `NC(=O)c1cc(NC(=O)c2ccc3c(c2)S(=O)(=O)c2ccccc2C3=O)cc(C(N)=O)c1`?
TEAD-YAP inh: -2; FBW7 activator: 0; GPR151 activ: 1; MITF inh: -2

What do the screens show for `Cn1c(=O)c([N+](=O)[O-])c(Sc2ccccc2)c2ccccc21`?
TEAD-YAP inh: 16; FBW7 activator: 0; GPR151 activ: -2; MITF inh: 5

How did Nc1ccc(NC(=O)c2nc[nH]c2C(=O)O)cc1 do in these assays?
TEAD-YAP inh: 6; FBW7 activator: -2; GPR151 activ: 0; MITF inh: 86*

Results for COc1cccc(CNc2ncc(-c3cccc(OC)c3)n2C)c1 ?
TEAD-YAP inh: 54*; FBW7 activator: 0; GPR151 activ: 3; MITF inh: 36

What do the screens show for `CCOC(=O)N1CCN(Cc2nc(-c3ccccn3)no2)CC1`?
TEAD-YAP inh: -11; FBW7 activator: 0; GPR151 activ: -1; MITF inh: -3

Results for O=C(NC1CCCCCC1)c1ccc(Cl)cc1Cl ?
TEAD-YAP inh: 33*; FBW7 activator: 0; GPR151 activ: -1; MITF inh: 10

Results for COc1ccc(C(=O)N2CCN(Cc3ccc(SC)cc3)CC2)cc1OC ?
TEAD-YAP inh: 45*; FBW7 activator: 0; GPR151 activ: -1; MITF inh: 45

How did COC(=O)C1=C(C)NC2=C(C(=O)CC(c3ccc(OC)cc3)C2)C1c1ccc(OC)c(Br)c1 (stereo unspecified) do in these assays?
TEAD-YAP inh: 7; FBW7 activator: 0; GPR151 activ: 0; MITF inh: -15

How did Cc1c(Cl)cccc1NC(=O)c1ccc2c(c1)OCO2 do in these assays?
TEAD-YAP inh: -19; FBW7 activator: 0; GPR151 activ: -1; MITF inh: 5

What do the screens show for `CCc1cccc(C)c1NC(=S)N(Cc1cccs1)C1CCCC1`?
TEAD-YAP inh: -8; FBW7 activator: 0; GPR151 activ: -1; MITF inh: -7

What do the screens show for `COCCNc1ccnc2c(-c3ccc(CCC(=O)O)cc3)cnn12`?
TEAD-YAP inh: 50*; FBW7 activator: 0; GPR151 activ: -3; MITF inh: 15

What do the screens show for `Cc1ccc(/C=N/NC(=O)c2cc(C(C)C)[nH]n2)cc1`?
TEAD-YAP inh: 36*; FBW7 activator: 0; GPR151 activ: 0; MITF inh: -3

How did CC1=Nc2ccccc2/C1=C/c1[nH]c(=O)n(-c2ccccc2)c1O do in these assays?
TEAD-YAP inh: -13; FBW7 activator: 0; GPR151 activ: 1; MITF inh: 12

How did COc1ccccc1OCCCOc1ccc(/C=C2/C(=N)N3C=CSC3=NC2=O)cc1OC do in these assays?
TEAD-YAP inh: -1; FBW7 activator: 0; GPR151 activ: 0; MITF inh: 6

What do the screens show for `Cc1noc(C)c1NC(=O)N1CCC2(CC1)NCCc1c2[nH]c2ccc(Cl)cc12`?
TEAD-YAP inh: -5; FBW7 activator: 0; GPR151 activ: -1; MITF inh: 14

What do the screens show for `O=C(Cn1nnc(-c2ccccc2)n1)N/N=C/c1ccc(O)c(O)c1O`?
TEAD-YAP inh: 8; FBW7 activator: -1; GPR151 activ: 1; MITF inh: 66*

What do the screens show for `Fc1ccccc1N1CCN(C2CCN(Cc3ccccc3)CC2)CC1`?
TEAD-YAP inh: 1; FBW7 activator: 0; GPR151 activ: -1; MITF inh: 49

Results for COc1cc(NS(=O)(=O)c2ccc(OC)c(OC)c2)c(OC)cc1Cl ?
TEAD-YAP inh: 48*; FBW7 activator: 0; GPR151 activ: 2; MITF inh: 9

How did CC(C)(C)c1ccccc1NC(=O)CSc1nc(N)cc(N)n1 do in these assays?
TEAD-YAP inh: 7; FBW7 activator: 0; GPR151 activ: 0; MITF inh: 24
